Structures are written as SMILES. Screen size: about 320,000 compounds; about 200 (0.062%) were called active. Where a call stands in place of a potency, no number is given. About 6% were inconclusive and are not listed. The sample holds actives, similar compounds and a random draw of the others, so the mix is not that of the screen. Calls come from the whole dose curve; as a rule, active = well fitted activation curve with a large enough effect; inconclusive = small, poorly fitted or top-dose-only effect; inactive = no such curve, though single readings can be large or run the other way.

The record followed here is PubChem BioAssay AID504706 (National Center for Advancing Translational Sciences (NCATS), 2011).
Potency is the fitted concentration of half-maximal effect.

This test in a line: qHTS assay for re-activators of p53 using a Luc reporter. Note: nearly all actives have a fitted effect of over 45% in size. The note with it: H1299 p53-A138V BP100-luciferase reporter, luminescence, 24 h; series mostly up to 92.2 µM. An excerpt: The p53 tumor suppressor plays a key role in suppression of tumorigenesis and in human carcinogenesis. It is frequently found inactivated in human cancers, mainly by point mutation. These point mutations are found in a wide variety of human cancers and a majority of them affect the DNA binding domain of the protein. The point mutations either alter native p53 conformation or abolish DNA contact. Additionally, cancer cells with p53 mutations are more resistant to chemo-radiation therapies. In order to find activators to reactivate this important protein, a cell-based screen for p53-dependent luciferase-reporter expression was developed. A p53-null H1299 lung cancer cell line was stably co-transfected with a temperature sensitive p53 mutant, p53-A138V, and a p53-responsive BP100-luciferase reporter. This cell model has previously been characterized in a gene chip profiling experiment for p53 activation. By lowering the culture temperature from 37 deg C (mutant p53 conformation) to 32 deg C (w.t. p53 conformation), a 30-60 fold increase in activation of luciferase activity is observed. At assay temperate, 37 deg C, basal reporter expression is very low and after the addition of detection reagent, a luminescent read-out is carried out. NIH Chemical Genomics Center [NCGC] NIH Molecular Libraries Probe Production Centers Network [MLPCN] MLPCN Grant: DA031088-01A1 Assay Provider (PI): Yi Sung, University of Michigan at Ann Arbor
5ul of 1000 cells per well are dispensed in all wells except column 4, into white solid-bottom TC-treated Kalypsys plates. The cells are kept in Opti-MEM and supplemented with 10% FBS and dispensed using a Multidrop (Thermo). Then using the Kalypsys pin-tool, 23nl of compounds are pinned. The compounds are starting concentration at 10mM, with 1:5 dilution, 4 points, and the control compound nocodazole is pinned in column 1 at 25mM, 1:3 dilution, in duplicate, 25mM nocodazole is pinned in column 2. Please note, all concentrations are working concentrations. 5ul of 1pM purified luciferase enzyme is dispensed using the Kalypsys dispenser in column 4. Plates are incubated for 24 hrs at 37 deg C, 5% CO2, and 95% humidity. Then 4ul of the detection reagent Amplite (ABD Bioquest) is added using the Kalypsys dispenser. Plates are incubated for 10 min at ambient room temperature and are then read on the ViewLux (Perkin Elmer) using a clear filter for a luminescent read-out.
Take `CCC(CO)Oc1cc(NCc2ccccc2)c2ncn(C3CCCC3)c2c1` (configuration not stated): the Potency result is “inactive”.

For `COCCN(CCOC)S(=O)(=O)NC[C@H]1O[C@@H](n2cnc3c(N)ncnc32)[C@H](O)[C@@H]1O`, the Potency entry is “inactive”. On to `COc1ccc(/C=C(\C#N)c2c[nH]c3ccccc23)cc1`, for which the Potency is 31.6 µM (active).

For `O=C(CSc1ncn[nH]1)Nc1ccc(Br)cc1Br`, the Potency entry is “inactive”. For `Cc1nn(-c2ccccc2)c(Cl)c1/C=C/C(=O)c1ccc(O)cc1`, the Potency is 22.4 µM (active). In the case of `CC[C@]1(C(=O)OC)[C@H]2C(=O)N(Cc3ccccc3)C(=O)[C@H]2[C@H]2CN=C(SCc3ccc(C#N)cc3)N21`, the Potency entry was “inactive”.

Regarding `COc1cc(C(=O)NC2CCN(C)CC2)ccc1Nc1ncc2c(n1)N(C1CCC(O)CC1)CCC(=O)N2C` (configuration not stated), the Potency result is “inactive”. In the case of `O=C(NCCC(=O)N1O[C@@H]2C=C[C@H]1C2)OCC1c2ccccc2-c2ccccc21`, the Potency result is “inactive”. In the case of `Cc1cc(C(=O)N/N=C/c2ccc(N3CCOCC3)cc2)c(C)o1`, the Potency result was “inactive”.

`CC[C@]1(C(=O)OC)[C@H]2C(=O)N(Cc3ccccc3)C(=O)[C@H]2[C@H]2CN=C(SCc3ccccc3)N21`: the Potency result was “inactive”. Take `O=C1c2ccccc2[C@@H]2C[C@@H](O)[C@H](Nc3ccccc3Cl)CCN12`: the Potency result is “inactive”. On to `CC[C@@]1(C(=O)OC)N[C@H](CN(C)C(C)=O)[C@@H]2C(=O)N(C)C(=O)[C@@H]21`, for which the Potency result was “inactive”. Turning to `CN(C(=O)c1cccc(NC(=O)Cc2cccc([N+](=O)[O-])c2)c1)C1CCCCC1`, the Potency entry was “inactive”. For the compound `Brc1ccc(-c2noc(-c3ccccc3)n2)o1`, the Potency result is “inactive”. In the case of `Cc1ccc(S(=O)(=O)Nc2ccc3c(c2)C(=O)N([C@H](C)CO)C[C@@H](C)[C@@H](CN(C)C(=O)Nc2cccc4ccccc24)O3)cc1`, the Potency result was “inactive”.

With `COc1cccc(-c2sc3ccc(OC)cc3c2-c2ccc(OCCN3CCCCC3)cc2)c1`, the Potency result is “inactive”. As for `COc1cc(NC(=O)c2[nH]cnc2C(N)=O)cc(C(=O)Nc2cccc(C(F)(F)F)c2)c1`, the entry is “inactive”. With `CCCN=C1N(C)C[C@@H]2[C@@H]3C(=O)N(Cc4ccccc4)C(=O)[C@@H]3[C@](C)(C(=O)OC)N12`, the Potency result is “inactive”. `O=C(CC1SC(N2CCOCC2)=NC1=O)Nc1ccccc1F` (configuration not stated): the Potency result was “inactive”. As for `O=C1N[C@@H](c2ccccc2)COC(=O)[C@H](Cc2ccc(F)cc2)C/C=C\C[C@@H]1CC(=O)N(CCO)Cc1ccccc1`, the entry is “inactive”; as for `Cc1ccsc1C(=O)NNC(=O)COc1ccc(Br)cc1`, “inactive”. For the compound `CCOC(=O)C1=C(C)N(C[C@@H]2CC[C@@H](Cc3ccc(-c4ccccc4)cc3)O2)C(=O)NC1c1ccc([N+](=O)[O-])cc1` (some centres not stated), the Potency result was “inactive”.
